Test results: ChEMBL document CHEMBL4513216, “Probing the Open Global Health Chemical Diversity Library for Multistage-Active Starting Points for Next-Generation Antimalarials” (ACS Infect Dis, 2020)
Hit rate of the full screen: of about 69,000 compounds, about 8,600 (12%) showed an effect of 50% or more. For the sample, strong results were picked, then their nearest neighbours and some compounds at random.

test system: Plasmodium berghei; assay: Screen against P. berghei liver stage (PbLuc), transformed with Luciferase, at 10uM; type: functional, HepG2; details: tested at 10 uM

Compound | INHIBITION
O=C(Cc1ccccc1)N1CCn2cc(Cn3cncn3)nc2C1 | -28.7%
CN(Cc1ccsc1)C(=O)c1cccc(S(=O)(=O)NCC2CCCO2)c1 (centres undefined) | 23.4%
Cc1nc(C2CCCN(C(=O)c3cc(C(C)(C)C)on3)C2)no1 (centres undefined) | -21.8%
CC1CCc2nc(O)c(C(=O)NCCc3cccs3)cc2C1 (centres undefined) | -111%
COc1ccccc1C(=O)N1CCN(C(=O)CCCc2cn[nH]c2)CC1 | 32%
COCc1cccc(S(=O)(=O)N2CCSCC2)c1 | 40%
COc1cc(C)c(NC(=O)NCCn2cccc2)cc1OC | 52.2%
Cc1cc(C(=O)NCc2ccnc(N3CCN(C)CC3)c2)sc1C | 36.45%
CC(Cn1cncn1)NC(=O)NCC(C)(C)Cc1ccccc1 (centres undefined) | 39.8%
O=C(CCOc1ccc(Br)cc1)N1CCN(c2cnccn2)CC1 | 43.2%
Cc1cccc(OCCN2CCN(Cc3cnn(CCO)c3)CC2)c1 | 32.9%
COCc1cnc2n1CCN(C(=O)c1cn(C)c3ccccc13)C2C (centres undefined) | 16.8%
CN1CCN([C@@H]2CN(C(=O)c3cc4ccc(F)cc4[nH]3)C[C@H]2O)CC1 | 36%
CCC(C)(COc1ncccc1Cl)NCC(=O)NCC(C)C (centres undefined) | 57.4%
Cn1ccnc1CN1CCN(Cc2cc(C#N)ccc2F)CC1 | 35.3%
COCc1ncc(-c2nccn2CCn2cnnc2)cn1 | -0.614%
CCN1CCN(C2CCN(Cc3nc(C4CC4)no3)CC2)C1=O | 33.8%
O=C(Nc1ccccn1)c1nc(N2CCCC2)ncc1Cl | -4.48%
Cc1nc(CN(C)Cc2csc(-c3cccs3)n2)co1 | 15.7%
O=C(NC1CCN(c2cccc(OC(F)(F)F)c2)C1=O)C1CCC1 (centres undefined) | 34.6%
Cc1ccnc(C2(C)CCCN2S(=O)(=O)c2c(C)noc2C)n1 (centres undefined) | 0.705%
Cc1n[nH]c(SCC(=O)NC(c2ccncc2)C(C)C)n1 (centres undefined) | 50.1%
O=C1N(CC2CC2)CCC12CCCN(c1ncc(F)cn1)C2 (centres undefined) | 42.4%
CCOCC1c2c(cnn2C)CCN1C(=O)c1cc(C)on1 (centres undefined) | 37.6%
Cn1nc(N2CCCC(C(=O)Nc3nc4ccccc4s3)C2)ccc1=O (centres undefined) | 82.2%
O=C(c1ccsc1)N1CCC2(CCN(Cc3ccccn3)C2=O)C1 (centres undefined) | -5.08%
CC(C)(C)c1n[nH]c(C2CN(CCc3cccs3)CCO2)n1 (centres undefined) | 37.3%

Compound | INHIBITION
Cc1csc2c(N3CCNC(C(=O)Nc4ccc(F)cc4)C3)ncnc12 (centres undefined) | 62.8%
Cn1cc(C2CCCN2C(=O)c2cnc(-c3ccco3)s2)cn1 (centres undefined) | 23.6%
Cc1ccc(CNCCN2CCOCC2)o1 | 5.34%
O=C(c1cnccn1)N1CCn2cnc(COCC3CC3)c2C1 | 60.1%
CS(=O)(=O)c1ncc(CN2CCCC(C(N)=O)C2)n1CC1CCCCC1 (centres undefined) | 0.734%
COCCN1CCCc2sc(C(=O)Nc3ccc(C)nc3)nc21 | 16.9%
CN(C)CCN1CCOCC2(C1)CN(Cc1nccs1)CCO2 (centres undefined) | 14.1%
Cc1cc(=O)n(CC(=O)Nc2ccc(Cl)cc2)nc1C | 25%
O=C(NCCN1CCOCC1)c1ccnn1-c1ccc2ccccn12 | 94%
CSCCC(C)NC(=O)N1CCSC(C)(C)C1 (centres undefined) | 14.9%
CCC(C)N1Cc2c(C(=O)N3CCCC3)nn(C)c2C1 (centres undefined) | 23.1%
CC(C)COC(C)C(=O)NCCNC(=O)C(C)C (centres undefined) | 36.8%
O=c1[nH]c(NC2CCCC2)nc2nccc(-c3ccsc3)c12 | 61.1%
Cc1cc(C(=O)N2CCCC2c2c(C)nn(C)c2C)no1 (centres undefined) | 23.5%
COc1c(C2CCCN2C(=O)c2cnc(C)cn2)c(C)nn1C (centres undefined) | -14.7%
O=C(C1CCCC1)N1CC2(CCN(C3COC3)C2)Cc2ccccc21 (centres undefined) | 10.1%
CCN(CC)Cc1cn2c(n1)CN(C(=O)Cc1ccsc1)CC2 | 73.6%
COc1ncccc1C(=O)NCCn1nc(C)ccc1=O | 3.68%
COCc1cnc2n1CCN(C(=O)c1cc3cc(Cl)ccc3o1)C2C (centres undefined) | 46.6%
Cc1cnc(NC(C)Cc2cccnc2)nc1N(C)C (centres undefined) | 55%
CC1CN(CC(=O)Nc2nccs2)CCN1Cc1nccn1C (centres undefined) | 26.675%
c1cc(NCc2ccncc2)nc(C2CCCNC2)c1 (centres undefined) | 18.4%
COCCNC(=O)[C@H]1C[C@H]2OCC[C@H]2N(Cc2ccoc2)C1 | 31.1%
Cn1cnnc1C1CCCN(C(=O)c2cc(Cl)cc(Cl)c2)C1 (centres undefined) | 11.6%
N#Cc1ccc(NCCNc2ccc(C(F)(F)F)cn2)nc1 | 78.4%
O=C(O)c1ccccc1-c1ccc(CNC(=O)C2CCOCC2)cc1 | 56.6%
Cc1ccoc1C(=O)N1CCC(n2cc(CO)nn2)CC1 | -37.8%
